Where “and” joins values, the source holds several entries; their conditions need not be identical. Equal values may be shown once. The campaign covered roughly 220,000 compounds. About 16,000 (7.3%) were called active. About 25% were inconclusive and are not listed. Calls come from the whole dose curve; as a rule, active = well fitted inhibition curve with a large enough effect (not every such curve was filed as active); inconclusive = small, poorly fitted or top-dose-only effect, or another doubt; inactive = no such curve, though single readings can be large or run the other way. Shown is part of a subset that was picked to be rich in actives. Some structures have more than one record in an assay (separate samples or runs), and their calls can disagree.
Molecular target: Aldehyde dehydrogenase 1A1 (Homo sapiens) (UniProt P00352)
Sequence (P00352 whole entry, looked up): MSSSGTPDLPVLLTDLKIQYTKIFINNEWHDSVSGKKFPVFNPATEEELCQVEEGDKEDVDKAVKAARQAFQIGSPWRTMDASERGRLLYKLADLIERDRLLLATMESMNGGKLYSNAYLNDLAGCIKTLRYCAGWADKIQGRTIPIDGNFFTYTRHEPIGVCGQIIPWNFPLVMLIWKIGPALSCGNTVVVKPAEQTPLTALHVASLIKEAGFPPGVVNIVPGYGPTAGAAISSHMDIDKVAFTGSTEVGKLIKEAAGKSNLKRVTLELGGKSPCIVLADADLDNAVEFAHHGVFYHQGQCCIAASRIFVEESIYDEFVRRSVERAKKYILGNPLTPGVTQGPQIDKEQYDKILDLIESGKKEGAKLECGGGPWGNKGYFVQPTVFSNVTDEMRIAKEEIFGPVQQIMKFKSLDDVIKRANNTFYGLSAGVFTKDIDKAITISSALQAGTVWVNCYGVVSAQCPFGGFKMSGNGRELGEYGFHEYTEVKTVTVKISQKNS
Assay: qHTS Assay for Inhibitors of Aldehyde Dehydrogenase 1 (ALDH1A1);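 for activity, negative = inhibition: plate controls were no enzyme wells and a reference inhibitor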
Conditions: Purified ALDH1A1, NADH fluorescence, propionaldehyde substrate; series mostly up to 75.3 µM; activity, negative = inhibition: at the top concentration
Potency is the fitted concentration of half-maximal effect.

SMILES | Potency | activity, negative = inhibition
COc1ccc2c3c1OC1CC(O)C=C[C@@]31CCN(C)C2 (some centres not stated) | – | -2.76% (inactive)
N#CC(C#N)=Cc1cc(O)c(O)c([N+](=O)[O-])c1 | inactive and 20 µM (active) | –
C[N+]1(C)CCOC(O)(c2ccc(-c3ccc(C4(O)C[N+](C)(C)CCO4)cc3)cc2)C1 (configuration not stated) | inactive and 14.1 µM (active) | –
CCc1nnc(NS(=O)(=O)c2ccc(N=Cc3c(O)n(-c4ccccc4)c(=O)[nH]c3=O)cc2)s1 | – | -1.28% (inactive)
CNC(=O)N(C)c1nnc(C(C)(C)C)s1 | inactive | –
CN(C)C(=O)NC(O)C(Cl)(Cl)Cl (configuration not stated) | – | 10.9% (inactive)
CCN(CC)C(=O)c1ccc(NC(=O)c2cc(-n3cnnc3)ccc2Cl)cc1 | 25.1 µM (active) | –
c1ccc2c(c1)[I+]c1ccccc1-2 | – | -5.77% (inactive)
C[C@@]1([C@@H](NP(=O)(c2ccccc2)c2ccccc2)c2ccccc2)C[C@H]1CCO | inactive | –
C[C@@]12CC[C@H]3[C@@H](CC[C@]4(O)C[C@H](O)CC[C@@]34C=O)[C@]1(O)CC[C@@H]2C1=CC(=O)OC1 | – | 5.61% [at 20.9 µM] (inactive)
O=C(O)CCn1cc(C=C2C(=O)NC(=S)NC2=O)c(-c2cccc(Br)c2)n1 | 10 µM (active) | –
CC(C)(C)CC(=O)Nc1nnc(SCC(=O)NCc2cccs2)s1 | 17.8 µM (active) | –
OC(CNC1CCCCC1)c1ccccc1 (configuration not stated) | – | 13.7% (inactive)
O=C(COC(=O)Cc1ccccc1)Nc1ccc(F)cc1 | – | 8.73% (inactive)
C=CCN1CCC2(C)c3cc(O)ccc3CC1[C@@H]2C (some centres not stated) | – | 0.265% (inactive)
CC(C)CCC1(CCN)C(=O)NC(=O)NC1=O | – | 0.154% [at 13.5 µM] (inactive)
Cc1ccc(-n2c(-c3ccc([N+](=O)[O-])cc3)nc3ccccc3c2=O)cc1 | 7.51 µM (active) | –
Cc1nc2nc(C)c(CCC(=O)N3CCC4(CC3)OCCO4)c(C)n2n1 | – | 3.72% (inactive)
O=C(CN1CCCCC1)Nc1ccc(Br)cc1C(=O)c1ccccc1Cl | – | -1.86% (inactive)
COc1cc(-n2c(=S)[nH]c3ccc(C)cc3c2=O)c(Cl)cc1Cl | – | -5.27% (inactive)
c1ccc(Cc2nn3c(Cn4cnc5ccccc54)nnc3s2)cc1 | 2.24 µM (active) | –
COP(=O)(OC)C(NC(=O)c1ccc(C)cc1)C(Cl)(Cl)Cl (configuration not stated) | – | 1.19% (inactive)
CS(=N)(=O)CC[C@H](N)P(=O)(O)O (some centres not stated) | – | 4.42% [at 13.5 µM] (inactive)
CCCCCCN=C(CC)c1c(O)n(CCCC)c(=O)[nH]c1=O | – | -12.5% (inactive)
CCN1CCN(c2ccc([N+](=O)[O-])cc2C#N)CC1 | – | 5.93% (inactive)
O=C(CCN1CCCCC1)NCC(=O)Nc1ccc(Br)cc1C(=O)c1ccccc1 | – | 1.09% (inactive)

SMILES | Potency | activity, negative = inhibition
CN[C@@H]1C[C@H]2O[C@@](C)([C@@H]1OC)n1c3ccccc3c3c4c(c5c6ccccc6n2c5c31)C(=O)NC4 | – | -5.83% [at 13.5 µM] (inactive)
CCCCC/C=C\C/C=C\C/C=C\CCCCCCC(=O)NCCO | inactive | –
c1csc(CN2CC3(CCNCC3)C2)n1 | – | 0.181% (inactive)
O=c1[nH]c(=O)n(-c2ccccc2)c(O)c1C=NC12CN3CN(CN(C3)C1)C2 | – | 4.54% (inactive)
Cc1ccc(-n2c(C)cc(/C=C3\C(=O)NC(=O)N(C)C3=O)c2C)cc1C | 17.8 µM (active) | –
Cc1cccc(-n2c(O)c(/C=N/N3CCOCC3)c(=O)[nH]c2=S)c1 | – | 0.025% (inactive)
COc1ccc(-c2nn(CCC#N)cc2C(=O)O)cc1 | – | 12.9% (inactive)
CN1C2C=C(N(C(=O)c3ccc(Cl)cc3)c3ccccc3)CC1CC2 (configuration not stated) | – | 6.47% (inactive)
OC1/C(=C/c2ccc(C(F)(F)F)cc2)N2CCC1CC2 (configuration not stated) | – | 5.45% (inactive)
Cc1ccc(NN=C2C(=O)OC(C)(C)OC2=O)c(C)c1 | 10 µM (active) | –
CN(C)P(=S)(Nc1ccccc1)C(Cl)(Cl)Cl (configuration not stated) | – | -9.21% (inactive)
OC(Cn1c2ccccc2c2ccccc21)C[n+]1ccccc1 (configuration not stated) | – | 8.11% (inactive)
CCNc1nc2[nH]c(=O)c3c(c2s1)OC(N)=C(C#N)C3c1cccs1 (configuration not stated) | – | -7.74% (inactive)
O=c1c2ccccc2nc(-c2ccccc2)n1-c1ccccn1 | – | -7.99% (inactive)
C=CCN(CC=C)C(=O)Nc1ccc(OCC)cc1 | – | 2.89% (inactive)
COc1ccc(CN2CCN(c3ccccc3F)CC2)c(OC)c1 | – | -7.76% (inactive)
c1cncc(CNCCc2c[nH]c3ccccc23)c1 | – | -3.63% (inactive)
N[C@H](C(=O)O)c1cc(=O)[nH]o1 | – | -6.24% (inactive)
C[C@]12CC[C@@H]3C(=CCc4cc(O)ccc43)[C@@H]1CCC2=O | 0.501 µM (active) | –
CC(Cc1cccs1)NCc1ccc(Cl)cc1 (configuration not stated) | – | 9.87% (inactive)
CCCCN1C2CCC1CC(OC(c1ccc(F)cc1)c1ccc(F)cc1)C2 (configuration not stated) | – | 4.41% (inactive)
Fc1ccc(N2CCN(Cc3ccc4c(c3)OCO4)CC2)cc1 | – | -1.2% (inactive)
COP(=O)(NS(=O)(=O)c1ccccc1)OC | – | 10.1% (inactive)
O=C1N=c2ccccc2=C/C1=C\c1c(O)[nH]c(=S)[nH]c1=O | 2.51 µM (active) | –
CCN1CCN(C(=O)Cc2coc3cc(C)cc(C)c23)CC1 | – | 3.22% (inactive)
Cc1noc(C)c1CSc1nc2cc(S(=O)(=O)N3CCOCC3)ccc2o1 | 3.55 µM (active) | –

From PubChem BioAssay AID1030 (National Center for Advancing Translational Sciences (NCATS), 2008)
